According to the supplement of paper PMC11732987, “Enantioselective OTUD7B fragment discovery through chemoproteomics screening and high-throughput optimisation” (Communications Chemistry, 2025):
Values without a mark were called inactive.

Compound: ClCC(=O)NC1(CCCC1)C#N
Assay: log2 ratio of Biotin-Ahx-Ub-VS probe labelling (compound/DMSO); higher = less target engagement, active = hit call of the paper (q ≤ 0.05, log2 ratio ≤ -1)
Conditions: compound concentration: 50uM; treatment time: 3 h
Description: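 Round 2 competitive ABPP in HEK293T lysate. Compounds were tested at 50 and 200 µM for 3 h, followed by Biotin-Ahx-Ub-VS enrichment and diaPASEF LC-MS/MS. Values are the average log2 ratio (compound/DMSO) from an unpaired t-test (n=3 treated, n=26 DMSO).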

Sequence of UniProt Q70EL1 (Q70EL1 whole entry): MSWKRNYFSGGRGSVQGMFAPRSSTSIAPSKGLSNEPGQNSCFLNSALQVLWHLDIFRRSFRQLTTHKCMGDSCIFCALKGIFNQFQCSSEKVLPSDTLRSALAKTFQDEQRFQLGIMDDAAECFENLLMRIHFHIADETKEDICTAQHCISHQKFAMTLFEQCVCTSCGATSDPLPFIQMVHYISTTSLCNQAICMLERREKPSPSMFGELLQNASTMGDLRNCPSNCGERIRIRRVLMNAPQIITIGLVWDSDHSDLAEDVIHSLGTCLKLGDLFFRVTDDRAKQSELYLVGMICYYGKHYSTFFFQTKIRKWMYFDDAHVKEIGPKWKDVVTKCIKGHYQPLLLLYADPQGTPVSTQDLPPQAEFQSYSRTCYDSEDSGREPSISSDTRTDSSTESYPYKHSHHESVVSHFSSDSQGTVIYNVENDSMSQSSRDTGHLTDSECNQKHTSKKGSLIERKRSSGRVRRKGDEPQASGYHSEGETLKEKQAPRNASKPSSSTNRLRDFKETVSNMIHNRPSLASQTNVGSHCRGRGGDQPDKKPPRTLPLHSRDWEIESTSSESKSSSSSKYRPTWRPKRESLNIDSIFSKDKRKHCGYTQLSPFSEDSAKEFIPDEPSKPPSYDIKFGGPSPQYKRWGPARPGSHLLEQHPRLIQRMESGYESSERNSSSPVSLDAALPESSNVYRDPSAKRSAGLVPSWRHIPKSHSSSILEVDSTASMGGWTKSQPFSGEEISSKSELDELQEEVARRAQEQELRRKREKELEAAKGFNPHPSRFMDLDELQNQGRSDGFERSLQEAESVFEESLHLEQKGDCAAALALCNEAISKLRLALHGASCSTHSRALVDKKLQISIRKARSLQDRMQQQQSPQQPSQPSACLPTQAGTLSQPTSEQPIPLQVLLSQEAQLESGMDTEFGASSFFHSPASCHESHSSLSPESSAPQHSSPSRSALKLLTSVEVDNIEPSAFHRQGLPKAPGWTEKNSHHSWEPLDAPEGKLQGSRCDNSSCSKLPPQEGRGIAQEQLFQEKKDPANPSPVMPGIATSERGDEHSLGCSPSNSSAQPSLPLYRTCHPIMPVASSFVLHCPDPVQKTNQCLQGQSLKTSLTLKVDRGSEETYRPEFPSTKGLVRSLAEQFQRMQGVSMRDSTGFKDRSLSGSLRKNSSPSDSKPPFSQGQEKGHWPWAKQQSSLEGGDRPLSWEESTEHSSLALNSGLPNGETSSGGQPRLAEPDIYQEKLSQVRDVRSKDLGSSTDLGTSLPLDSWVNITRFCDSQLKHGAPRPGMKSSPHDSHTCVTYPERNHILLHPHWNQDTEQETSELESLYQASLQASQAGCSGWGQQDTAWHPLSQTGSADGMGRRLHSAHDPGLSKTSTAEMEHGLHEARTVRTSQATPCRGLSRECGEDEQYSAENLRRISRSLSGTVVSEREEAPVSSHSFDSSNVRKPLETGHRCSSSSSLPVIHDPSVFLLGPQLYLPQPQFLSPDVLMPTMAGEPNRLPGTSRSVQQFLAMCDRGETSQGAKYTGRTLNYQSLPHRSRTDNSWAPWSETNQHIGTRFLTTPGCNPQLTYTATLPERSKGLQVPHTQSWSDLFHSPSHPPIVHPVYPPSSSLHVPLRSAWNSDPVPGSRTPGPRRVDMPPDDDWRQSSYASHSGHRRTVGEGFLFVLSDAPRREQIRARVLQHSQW
Sequence of UniProt Q5T2D3 (Q5T2D3 whole entry): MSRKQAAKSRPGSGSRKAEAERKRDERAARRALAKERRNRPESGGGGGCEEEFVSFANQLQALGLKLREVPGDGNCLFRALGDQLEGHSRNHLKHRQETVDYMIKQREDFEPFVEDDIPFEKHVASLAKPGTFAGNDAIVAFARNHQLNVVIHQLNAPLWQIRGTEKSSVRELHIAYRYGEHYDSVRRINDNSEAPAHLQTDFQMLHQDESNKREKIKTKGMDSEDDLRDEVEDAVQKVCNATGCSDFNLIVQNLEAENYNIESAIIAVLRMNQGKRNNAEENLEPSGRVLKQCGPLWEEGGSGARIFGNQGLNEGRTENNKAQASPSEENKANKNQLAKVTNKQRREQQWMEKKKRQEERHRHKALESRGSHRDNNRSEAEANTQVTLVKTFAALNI
Sequence of UniProt Q9P2H5 (Q9P2H5 whole entry): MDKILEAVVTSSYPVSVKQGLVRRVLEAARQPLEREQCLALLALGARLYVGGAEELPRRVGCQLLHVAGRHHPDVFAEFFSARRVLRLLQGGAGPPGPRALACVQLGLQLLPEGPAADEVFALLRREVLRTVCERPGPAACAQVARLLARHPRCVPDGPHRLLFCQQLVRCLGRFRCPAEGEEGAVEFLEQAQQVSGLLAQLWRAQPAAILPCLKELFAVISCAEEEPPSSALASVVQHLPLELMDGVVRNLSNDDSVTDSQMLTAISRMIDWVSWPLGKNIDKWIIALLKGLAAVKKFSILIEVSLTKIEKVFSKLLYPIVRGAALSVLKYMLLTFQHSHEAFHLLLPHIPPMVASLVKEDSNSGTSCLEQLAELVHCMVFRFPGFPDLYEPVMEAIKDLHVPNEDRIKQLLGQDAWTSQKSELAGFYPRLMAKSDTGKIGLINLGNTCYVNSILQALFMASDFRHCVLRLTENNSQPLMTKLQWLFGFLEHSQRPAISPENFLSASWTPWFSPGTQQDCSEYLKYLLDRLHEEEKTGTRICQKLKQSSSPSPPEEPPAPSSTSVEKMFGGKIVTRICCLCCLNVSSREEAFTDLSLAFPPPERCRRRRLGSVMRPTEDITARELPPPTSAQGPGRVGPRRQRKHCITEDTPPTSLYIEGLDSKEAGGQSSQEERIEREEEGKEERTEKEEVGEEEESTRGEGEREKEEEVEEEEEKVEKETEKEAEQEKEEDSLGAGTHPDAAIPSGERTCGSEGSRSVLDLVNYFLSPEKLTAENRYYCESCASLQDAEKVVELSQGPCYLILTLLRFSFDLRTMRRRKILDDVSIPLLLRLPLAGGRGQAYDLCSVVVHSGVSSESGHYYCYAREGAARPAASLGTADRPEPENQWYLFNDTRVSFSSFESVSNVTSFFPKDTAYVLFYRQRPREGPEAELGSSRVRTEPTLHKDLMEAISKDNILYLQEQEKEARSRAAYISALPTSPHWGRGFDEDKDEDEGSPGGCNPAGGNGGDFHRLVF
Sequence of UniProt P54578 (P54578 whole entry): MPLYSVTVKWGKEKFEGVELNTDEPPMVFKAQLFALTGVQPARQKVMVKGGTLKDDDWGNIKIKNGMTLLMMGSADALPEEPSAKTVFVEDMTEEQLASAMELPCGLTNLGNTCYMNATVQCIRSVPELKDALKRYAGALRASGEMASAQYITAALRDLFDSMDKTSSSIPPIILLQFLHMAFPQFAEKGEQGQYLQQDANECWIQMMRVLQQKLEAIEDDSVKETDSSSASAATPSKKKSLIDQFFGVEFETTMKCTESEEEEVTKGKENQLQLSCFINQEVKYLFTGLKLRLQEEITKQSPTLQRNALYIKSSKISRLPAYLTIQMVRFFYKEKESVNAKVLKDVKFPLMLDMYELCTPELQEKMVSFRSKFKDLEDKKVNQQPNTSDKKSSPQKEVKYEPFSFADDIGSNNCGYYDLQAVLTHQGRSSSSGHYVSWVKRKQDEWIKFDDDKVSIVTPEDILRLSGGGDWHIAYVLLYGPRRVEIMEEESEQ
Sequence of UniProt Q9UPT9 (Q9UPT9 whole entry): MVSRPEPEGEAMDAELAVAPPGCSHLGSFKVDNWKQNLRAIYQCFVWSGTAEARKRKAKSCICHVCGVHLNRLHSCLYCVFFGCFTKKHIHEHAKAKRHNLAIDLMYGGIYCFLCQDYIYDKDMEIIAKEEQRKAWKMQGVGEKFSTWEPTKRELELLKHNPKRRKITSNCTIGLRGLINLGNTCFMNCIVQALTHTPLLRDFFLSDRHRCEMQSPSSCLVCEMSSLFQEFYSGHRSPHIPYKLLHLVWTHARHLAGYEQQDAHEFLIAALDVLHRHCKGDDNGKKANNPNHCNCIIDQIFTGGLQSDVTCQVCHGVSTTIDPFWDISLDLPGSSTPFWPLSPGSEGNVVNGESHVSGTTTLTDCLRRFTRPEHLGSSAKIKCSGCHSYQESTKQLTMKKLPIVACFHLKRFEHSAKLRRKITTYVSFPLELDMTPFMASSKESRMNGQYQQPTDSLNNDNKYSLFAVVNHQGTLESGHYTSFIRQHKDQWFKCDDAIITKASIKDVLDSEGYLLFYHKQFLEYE
Sequence of UniProt Q92905 (Q92905 whole entry, looked up): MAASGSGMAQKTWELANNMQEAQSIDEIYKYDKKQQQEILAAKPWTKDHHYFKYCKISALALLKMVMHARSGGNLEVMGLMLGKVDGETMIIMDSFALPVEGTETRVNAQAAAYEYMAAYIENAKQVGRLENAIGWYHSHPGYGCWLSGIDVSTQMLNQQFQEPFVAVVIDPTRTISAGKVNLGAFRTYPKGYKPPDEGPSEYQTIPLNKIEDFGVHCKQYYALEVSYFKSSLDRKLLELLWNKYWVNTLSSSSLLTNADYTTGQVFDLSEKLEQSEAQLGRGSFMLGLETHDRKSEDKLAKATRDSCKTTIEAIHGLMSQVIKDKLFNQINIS
Sequence of UniProt P54252 (P54252 whole entry): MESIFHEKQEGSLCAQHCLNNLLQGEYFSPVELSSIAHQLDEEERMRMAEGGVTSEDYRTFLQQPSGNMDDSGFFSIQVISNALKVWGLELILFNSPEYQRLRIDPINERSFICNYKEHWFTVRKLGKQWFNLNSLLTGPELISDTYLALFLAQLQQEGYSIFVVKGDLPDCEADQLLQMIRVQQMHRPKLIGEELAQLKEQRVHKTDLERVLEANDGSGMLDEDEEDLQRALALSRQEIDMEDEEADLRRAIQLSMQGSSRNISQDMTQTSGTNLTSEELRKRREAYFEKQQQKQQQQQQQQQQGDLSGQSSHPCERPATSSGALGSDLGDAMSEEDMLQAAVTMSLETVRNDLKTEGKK

In order of rising “log2 ratio of Biotin-Ahx-Ub-VS probe labelling” value (from here on “log2 ratio”):
1. USP54 (UniProt Q70EL1)  -0.959
2. UniProt Q8TE49  -0.765
3. USP34 (UniProt Q70CQ2)  -0.504
4. USP25 (UniProt Q9UHP3)  -0.312
5. USP46 (UniProt P62068)  -0.274
6. ATXN3 (UniProt P54252)  -0.261
7. UCHL5 (UniProt Q9Y5K5)  -0.245
8. USP9X (UniProt Q93008)  -0.227
9. UniProt Q9P2H5  -0.223
10. USP7 (UniProt Q93009)  -0.163
11. USP42 (UniProt Q9H9J4)  -0.155
12. EIF3H (UniProt O15372)  -0.0689
13. UniProt Q5T2D3  -0.0676
14. YOD1 (UniProt Q5VVQ6)  -0.0389
15. USP10 (UniProt Q14694)  -0.0318
16. OTUB1 (UniProt Q96FW1)  -0.00568
17. USP14 (UniProt P54578)  0.0754
18. USP22 (UniProt Q9UPT9)  0.0772
19. COPS5 (UniProt Q92905)  0.531

With OTUD4 (UniProt Q01804) the “log2 ratio” value was -1.46 (active).

Same assay, conditions: compound concentration: 200uM; treatment time: 3 h

In order of falling “log2 ratio” value:
1. USP14 (UniProt P54578)  0.244
2. COPS5 (UniProt Q92905)  0.0873
3. EIF3H (UniProt O15372)  0.0852
4. ATXN3 (UniProt P54252)  0.039
5. YOD1 (UniProt Q5VVQ6)  0.0083
6. OTUB1 (UniProt Q96FW1)  0.00171
7. USP10 (UniProt Q14694)  -0.0398
8. UniProt Q5T2D3  -0.0477
9. USP7 (UniProt Q93009)  -0.0621
10. USP42 (UniProt Q9H9J4)  -0.0948
11. UniProt Q9P2H5  -0.102
12. USP9X (UniProt Q93008)  -0.123
13. UCHL5 (UniProt Q9Y5K5)  -0.19
14. USP46 (UniProt P62068)  -0.249
15. USP22 (UniProt Q9UPT9)  -0.266
16. USP34 (UniProt Q70CQ2)  -0.364

In the case of USP54 (UniProt Q70EL1), the “log2 ratio” value is reported as -2.5 (active).
In the case of UniProt Q8TE49, the “log2 ratio” value is reported as -1.08 (active).
With OTUD4 (UniProt Q01804) the “log2 ratio” value was -1.76 (active).
USP25 (UniProt Q9UHP3) was tested, and the “log2 ratio” value was -1.01 (active).
